In the supplement of paper PMC6555819:

How the values were obtained:
Assay in all cases: PBM binding z-score (relative to random genomic background probes); higher = stronger binding; sequences stand for … in GC…GCGATTGACAGCGTAGAATGAAGG
[1] = tested on: FXR:RXRa (NR concentration 270 nM, RXRa partner concentration 90 nM)
Procedure, shortened: (§1)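 Scanned fluorescence from custom Agilent 4×180K protein-binding microarrays was regression-normalized. Binding z-scores use random background probes as reference. Ligand-free nuclear receptor dimers were incubated on the arrays for 1 h and detected with antibodies against each partner (one per run).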

[2] = tested on: LXRa:RXRa (NR concentration 270 nM, RXRa partner concentration 90 nM)
Procedure, shortened: as §1

[3] = tested on: LXRa homodimer (NR concentration 270 nM)
Procedure, shortened: as §1

[4] = tested on: LXRb:RXRa (NR concentration 270 nM, RXRa partner concentration 90 nM)
Procedure, shortened: as §1

[5] = tested on: LXRb homodimer (NR concentration 270 nM)
Procedure, shortened: as §1

[6] = tested on: PPARa:RXRa (NR concentration 270 nM, RXRa partner concentration 90 nM)
Procedure, shortened: as §1

[7] = tested on: PPARg:RXRa (NR concentration 180 nM, RXRa partner concentration 90 nM)
Procedure, shortened: as §1

[8] = tested on: PPARg:RXRa 270nM:90nM, anti-RXR (NR concentration 270 nM, RXRa partner concentration 90 nM)
Procedure, shortened: as §1

[9] = tested on: PPARg:RXRa 30nM:10nM, anti-RXR (NR concentration 30 nM, RXRa partner concentration 10 nM)
Procedure, shortened: as §1

[10] = tested on: PPARg:RXRa 90nM:30nM, anti-RXR (NR concentration 90 nM, RXRa partner concentration 30 nM)
Procedure, shortened: as §1

[11] = tested on: PPARg:RXRa DBDmut IVT, anti-RXR (DBD mutation: RXRa K156A/R161A, NR concentration 270 nM, RXRa partner concentration 90 nM)
Procedure, shortened: as §1

[12] = tested on: PPARg:RXRa IVT, anti-PPARg (NR concentration 270 nM, RXRa partner concentration 90 nM)
Procedure, shortened: as §1

[13] = tested on: PPARg DBDmut:RXRa IVT, anti-PPARg (DBD mutation: PPARg1 K132A/R137A, NR concentration 270 nM, RXRa partner concentration 90 nM)
Procedure, shortened: as §1

[14] = tested on: PPARg DBDmut IVT, anti-PPARg (DBD mutation: PPARg1 K132A/R137A, NR concentration 270 nM)
Procedure, shortened: as §1

[15] = tested on: PPARg homodimer (NR concentration 180 nM)
Procedure, shortened: as §1

[16] = tested on: PXR:RXRa (NR concentration 270 nM, RXRa partner concentration 90 nM)
Procedure, shortened: as §1

[17] = tested on: PXR homodimer (NR concentration 270 nM)
Procedure, shortened: as §1

[18] = tested on: RARa:RXR (NR concentration 270 nM, RXRa partner concentration 90 nM)
Procedure, shortened: as §1

[19] = tested on: RARa homodimer (NR concentration 270 nM)
Procedure, shortened: as §1

[20] = tested on: RARb:RXRa (NR concentration 270 nM, RXRa partner concentration 90 nM)
Procedure, shortened: as §1

Sequence	PBM binding z-score [1]	PBM binding z-score [2]	PBM binding z-score [3]	PBM binding z-score [4]	PBM binding z-score [5]	PBM binding z-score [6]	PBM binding z-score [7]	PBM binding z-score [8]	PBM binding z-score [9]	PBM binding z-score [10]	PBM binding z-score [11]	PBM binding z-score [12]	PBM binding z-score [13]	PBM binding z-score [14]	PBM binding z-score [15]	PBM binding z-score [16]	PBM binding z-score [17]	PBM binding z-score [18]	PBM binding z-score [19]	PBM binding z-score [20]
CTACCAAGGTGAACATGGTCGTTGATTACTATTC	0.63	0.673	-0.0625	1.05	-0.345	1.73	0.829	0.843	0.0499	0.359	2.77	2.62	0.872	-0.0867	0.593	0.435	-0.201	1.12	0.284	1.66
ACAGACAGGTGATGAAGCTAACTCAGGCTATCAT	-0.132	-0.408	-0.326	-0.472	-0.446	-0.116	0.522	-0.13	-0.153	-0.11	-0.036	-0.28	0.338	0.232	0.0494	-0.231	0.283	0.275	-0.315	-0.112
CCTGCTAAGTCAATGGTCAGCTAAAGCAGCTCGC	-0.665	-0.355	-0.545	-0.517	-0.617	-0.254	-0.271	0.314	-0.862	0.0482	0.121	-0.663	-1.16	-0.747	-0.2	-0.405	-0.531	-0.153	-0.807	0.498
GCTGACGGGTCAAAGGTTATAGCATGAATAGAAT	7.43	5.45	0.433	5.53	-0.231	6.99	9.41	8.11	7.21	8.55	1.23	4.56	0.893	0.679	3.42	5.8	0.288	8.03	0.75	4.63
TCATATAGGTAAATGCTAGGTGAATGTCCGATCT	0.466	0.779	0.287	0.767	0.0198	1.39	0.932	2.17	3.49	2.66	3.97	2.57	0.725	1.15	0.769	0.548	0.635	1.02	1.27	0.461
AGTCAAAGTTCAGGACGAGGTTACGTAAAGCACG	4.83	4.65	2.06	2.7	0.273	3.73	5.02	4.89	2.32	4.2	-0.0298	2.22	0.501	0.266	2.73	4.73	2.59	4.38	1.13	4.46
TGTCAAAGTTCAAAGGTAACGTACGTATCCACAC	7.21	6.37	4.32	4.74	1.52	5.75	8.65	7.29	4.86	7.11	0.385	4.52	2.01	1.18	3.53	5.63	3	6.3	1.11	4.92
GCAGACAGGTGTAACGCAGGTAACTCAGGGTGGC	-0.697	-0.644	-1.09	-0.823	-1.61	-0.721	0.351	-0.525	-0.773	-0.582	-0.561	-0.366	-0.91	-1.52	-1.12	-0.578	-1.01	-0.502	-1.69	-0.603
ATCTCTAGGTAAAAGTTCAGTGAATCCCGAGGAT	0.943	1.4	1.16	1.12	0.841	4.11	8.09	7.52	8.83	8.39	1.99	3.82	1.42	1.8	1.4	2.14	1.95	1.64	0.604	2.42
TCATATTGGTAAAGGTGAAAGTCGAACGATATGA	0.751	1.1	-0.299	1.19	0.0352	2.58	1.89	3.8	3.95	3.9	1.58	1.69	0.994	1.2	1.15	0.712	-0.162	1.25	0.406	1.94
TATATAGGGTCAAAGGCCAGAGTACGAATGTCGA	7.32	6.1	2.48	5.05	2.01	6.35	8.65	7.34	5.8	7.54	3.56	5.37	1.12	1.69	2	4.21	0.472	5.56	0.52	4.49
TTACCAAGGTGAGCTGAGGTCCTTGATCCAACTC	0.6	-0.364	-0.744	-0.383	-1.22	0.604	-0.286	0.115	-0.357	-0.0305	0.555	1.8	-0.248	-1.12	-0.702	1.26	-0.737	0.613	-1.39	1.04
CCTACTGGGCCAAAAAGGTCATTGCTGCCGATAA	3.75	4.36	3.33	4.21	0.236	4.7	3.04	4.09	1.5	3.64	4.17	4.29	0.288	-0.116	3.92	4.87	3.45	5.19	0.902	3.98
TCTTGTAGATCAAAGGTTAAGAAGGCCGAAGCCT	1.58	2.1	-0.0136	1.83	-0.281	4.6	8.22	8.32	9.13	9.04	2.13	4.06	0.462	0.582	0.29	2.19	0.104	3.33	-0.0225	1.98
CGTCTAAGGTCAATGCTAGGTCAGTGAAAGCATT	7.02	5.82	2.56	4.58	1.34	5.36	4.53	5.68	1.9	4.12	3.81	4	-0.172	-0.413	4.57	4.95	1.41	6.06	0.698	5.35
CCCAGCAGGCCAGGGTCACTCAAGCATTTCGCTT	2.03	1.48	-0.513	1.61	-0.79	2.8	0.0881	0.885	-1.03	0.0104	-0.567	0.512	-1.55	-1.26	0.406	2.46	-0.562	3.22	-0.754	2.62
GGAACGAGGGCAAAGTGGATAGCATCTGTCGACG	0.8	0.482	-0.564	0.23	-0.66	2.86	4.34	5.37	3.71	5.67	3.95	3.72	0.652	0.661	1.42	0.489	0.241	0.674	-0.182	2.27
GCATGTAGGTAATACAAGGTGAAAGTCCGATTGT	0.127	1.13	0.162	0.172	-0.45	1.62	1.34	1.52	0.458	0.981	4.42	4.28	0.0664	0.517	0.562	0.369	0.257	1.52	0.17	0.218
TCAGACAGGTGAAGGTAACTCTGGTACGCAGTCG	0.419	2.39	-0.038	1.46	-0.229	1.23	0.517	2.02	3.66	2.66	2.58	0.996	0.246	-0.784	0.246	0.678	0.0805	0.872	0.122	1.07
ACTAGGAGGCCAAGTTTGGGTCACTCAAACAAAG	0.516	0.308	-0.0463	0.967	-0.287	1.36	0.296	0.511	-0.488	-0.0404	1.22	1.95	-0.886	-1.06	1.15	1.22	0.347	1.83	0.176	2.43
TCTATTAGTTGATTACGGCAACCGAAACAGCGGA	0.899	0.638	0.651	0.546	0.998	0.921	0.134	1.95	3.63	3.1	2.26	0.246	1.27	1.25	1.11	0.471	0.751	0.595	1.59	0.331
CGAACTAGGTTAAGGACAGTGAATCTCCGCACGC	0.447	0.377	-0.213	-0.172	-0.661	2.14	2.85	2.74	0.975	2.08	6.49	5.67	0.439	1.14	1.07	-0.145	0.015	0.949	-0.21	1.47
CCTATTAGTTGACCATAACGGCAACCGAAGCTCG	0.455	0.697	0.909	0.584	0.966	0.199	0.702	0.486	0.219	0.318	0.934	0.243	0.836	1.13	2.08	0.499	1.25	0.72	2.49	0.584
CCGATTGGGGCAGAAAGGTTACCATACCATCCGG	0.261	0.61	-0.352	1.09	-0.598	2.22	2.06	3.83	2.17	3.56	0.436	1.14	-1.01	-0.679	0.221	1.24	-0.318	1.66	-0.348	1.88
CCGACTGGGGCAGAAAGCTTACCATACCATCCGG	-0.854	-0.845	-0.778	-0.743	-0.693	-0.683	0.434	-0.227	-0.693	-0.772	1.49	0.739	-1.01	-2.56	-0.236	-0.856	-0.585	-1.22	-0.188	-0.092
TCGAGTAGGTTAGGGGCGTTCAGAATGGCGTCGA	0.341	0.362	-0.22	0.565	-0.227	0.892	0.197	1.54	0.846	1.56	1.69	1.26	0.15	-0.777	0.542	0.471	0.0132	0.223	-0.263	0.552
